Measured values published in the OligoGym collection.

What follows are sequences tested against ELF2 (assay: pooled miR-30 sensor sort-seq; sequence = guide strand). Conditions: shRNA.
Also: reference of the scale not given here.

| Sequence | sensor-assay potency score (higher = more potent) |
| --- | --- |
| TTTATCTTGAAGTAGATCTAAA | -0.649 |
| TGATATTCACAACTCTAGCTAC | -0.607 |
| TATGTTTTTCGGCATATCCTTG | -0.943 |
| TTGTCTGCAGTTGACACTGTGC | -0.232 |
| TATCCTTGAACTGATATACAAG | -1.19 |
| TTGAACTGATATACAAGCCTCT | 0.343 |
| TAATCTGGCACTTGGAACTGGC | -0.333 |
| TTCTTCTGCCACATCTTGCATC | -0.811 |
| TTTCACATCATGTTCTTGCTTT | 0.568 |
| TTTCACTTTTGTCATCATCTAT | -0.516 |

Each sequence was assayed against EMD in the same assay as above. Conditions: shRNA.

| Sequence | sensor-assay potency score (higher = more potent) |
| --- | --- |
| TAATAGGACAGGTCCAGGGAGC | -1.25 |
| TACATATCTGCATCCCCTCTAG | -0.434 |
| TAGCTCTCTTCATAGTAGTCGT | -0.538 |
| TACTCGAAGATCTTCTTCTCGT | -0.0297 |
| AAAGCCTACGAGTTGATCCTAC | -0.00514 |
| TTCCCTATCCTTGCACTCCTCT | -0.239 |
| TGCTCTGGTAGAGTAAAGCGTC | -0.878 |
| AAGAAGACAAAAGATCGTCATC | -1.25 |
| AAGATCGTCATCATGCACCTGG | 0.638 |
| TAGTAGTCGTCATTGTAGCCCT | -0.272 |
| TATCCTTGCACTCCTCTTCAGA | -0.66 |
| TGGTGAAGTAGCTCTCTTCATA | -1.46 |
| AATGAAGTCACTGACTGGCGGA | -0.824 |
| TAGTCGTCATTGTAGCCCTTGC | -0.858 |
| TAAAGCGTCCTCTTTCTTGGGA | 0.267 |
| TTCTTCTCGTAAAGCCTACGAG | -0.852 |
| ATCTTCTTCTCGTAAAGCCTAC | -1.02 |
| TCGTACTCGAAGATCTTCTTCT | 0.284 |
| TAGGATAATAGGACAGGTCCAG | -0.423 |
| TCGAAGATCTTCTTCTCGTAAA | -1.01 |
| TCTGGTAGAGTAAAGCGTCCTC | 0.201 |
| TAGTGCGTGATGCTCTGGTAGG | -0.899 |
| ATCGTCATCATGCACCTGGTGA | -0.488 |
| TACGAGTTGATCCTACTACAGG | -1.33 |

The sequences below were run against EMILIN2 in the same assay as above. Conditions: shRNA.

| Sequence | sensor-assay potency score (higher = more potent) |
| --- | --- |
| TTTAATTCCATCATGACCCGTT | 0.891 |
| TTCTCCGTCACATTGATCCTTG | -0.623 |
| TTGAACTTTGTCCTTCAGGTGG | -0.378 |
| TAGGTCTGAAGTTCACTCGATA | -0.326 |
| TTTCTGATCAACAAGCTGCTTC | 0.352 |
| TTTATTGACACTCCCTGTCTTT | -0.458 |
